# Test results: PubChem BioAssay (Tox21)
# Values without a mark were called inactive. Results filed as inconclusive are left out. A call without a number means that no potency is given here. Calls of active or inactive are those of the source. Unless noted, the call rests on the fitted dose curve; in most records, active means well fitted curve in the direction sought with a large enough effect in the repeat runs; inconclusive means weak or mixed curves; inactive means no such curve, though single readings can be large; an effect the other way counts as inactive or inconclusive.
# What was measured:
# [1] = A CellTox Green Cytotoxicity Assay to monitor cytotoxicity in HepG2 cells - 8 hour (AID 1224890); further: nearly all actives have a fitted effect of over 45% in size
# Method in brief: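 HepG2 cells were seeded together with the CellTox Green dye at 600 cells/well, left 5 h at 37 C/5% CO2, then given compounds in DMSO. Fluorescence from dye bound to dead-cell DNA was read repeatedly over 40 h of treatment at 37 C.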
# [2] = qHTS assay to identify small molecule antagonists of the estrogen receptor alpha (ER-alpha) signaling pathway using the BG1 cell line in the presence of 0.1 nM 17-beta-estradiol - cell viability counter screen (AID 1259241); further: nearly all actives have a fitted effect of over 40% in size
# Method in brief: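 Cells were plated and left 24 hr, compounds in DMSO were pinned in, 17beta-estradiol was added to 0.1 nM final, and after 22 hr CellTiter-Fluor reagent was added for 30 min before fluorescence was read.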
# [3] = qHTS assay to identify small molecule antagonists of the androgen receptor (AR) signaling pathway using the MDA cell line in the presence of 0.5 nM R1881 - cell viability counter screen (AID 1259242); further: nearly all actives have a fitted effect of over 45% in size
# Method in brief: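 MDA-kb2 cells (human breast carcinoma, stably carrying MMTV-luciferase reporter) were exposed to compounds with 0.5 nM R1881 (final) for 16 hr at 37C, 0% CO2; viability then read as live-cell protease fluorescence (CellTiter-Fluor, 30 min) in the same wells.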
# [4] = target: Estrogen receptor (Homo sapiens) (UniProt P03372); test: qHTS assay to identify small molecule antagonists of the estrogen receptor alpha (ER-alpha) signaling pathway using the BG1 cell line in the presence of 0.1 nM 17-beta-estradiol (AID 1259244); further: nearly all actives have a fitted effect of over 50% in size
# Method in brief: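 VM7Luc4E2 cells (endogenous full-length ER-alpha, stable 4xERE-luciferase) were grown 5 days in phenol red-free medium with charcoal-stripped FBS, then exposed 22 h at 37C to compounds plus 0.1 nM (final) 17beta-estradiol; ONE-Glo luminescence read-out.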
# [5] = qHTS assay to identify small molecule HDAC inhibitors - cell viability counter screen (AID 1259365); further: series mostly up to about 92 µM; nearly all actives have a fitted effect of over 50% in size
# Method in brief: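 Counter screen in wild-type HCT-116 cells: compounds dissolved in DMSO are pin-transferred onto overnight-plated cells and left 2hr at 37C. ATP-based CellTiter-Glo luminescence then measures viable cells.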
# [6] = qHTS assay to identify small molecule antagonists of the sonic hedgehog signaling (Shh) pathway - cell viability counter screen (AID 1259367); further: nearly all actives have a fitted effect of over 55% in size; further: potency means the concentration at half of the fitted maximal effect
# Method in brief: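 NIH/3T3-derived Gli1-Luc reporter cells, 2,000/well, plated 4 hr before compound addition, then stimulated with conditioned medium for 24 hr at 37C. Viability measured in the same wells by CellTiter-Fluor fluorescence, reagent added at 23 hr for 1 hr.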
# [7] = qHTS assay to identify small molecule agonists of the sonic hedgehog signaling (Shh) pathway (AID 1259368; calls by dose curve; further: series mostly up to about 92 µM; nearly all actives have a fitted effect of over 15% in size)
# Method in brief: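 NIH/3T3-derived 3T3Gli1-Luc cells carrying a stably integrated Gli1 response element–firefly luciferase reporter were plated, left 4 hr at 37 C, then given compounds in DMSO for 24 hr. Luminescence was read 30 min after adding luciferase reagent.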
# [8] = qHTS assay to identify small molecule antagonists of the sonic hedgehog signaling (Shh) pathway (AID 1259369; calls by dose curve; further: nearly all actives have a fitted effect of over 45% in size; further: potency means the concentration at half of the fitted maximal effect)
# Method in brief: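 NIH/3T3-derived 3T3Gli1-Luc cells with stably integrated Gli1-Luc reporter were preincubated 4hr at 37 C, then given compounds in DMSO plus Shh conditioned medium and incubated 24hr. Firefly luciferase luminescence read after 30min reagent at room temperature.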
# [9] = qHTS assay to identify small molecule agonists of the androgen receptor (AR) signaling pathway in the presence of an antagonist - cell viability counter screen (AID 1259379); further: series mostly up to about 92 µM; nearly all actives have a fitted effect of over 25% in size
# Method in brief: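 MDA-kb2 human breast carcinoma cells (stable MMTV-luciferase, AR/GR responsive) were seeded 3,000 cells/well, pre-incubated 5 hr at 37C without CO2, then given 3.0uM nilutamide and compounds at 15 concentrations for 16 hr. Viability was read by CellTiter-Fluor fluorescence.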
# [10] = qHTS assay to identify small molecule agonists of the estrogen receptor beta (ER-beta) signaling pathway - cell viability counter screen (AID 1259380); further: nearly all actives have a fitted effect of over 30% in size; further: potency means the concentration at half of the fitted maximal effect
# Method in brief: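 ER-beta-UAS-bla HEK293T cells in medium with 2% charcoal-stripped FBS were preincubated 6 hr at 37C, dosed with compound in DMSO for 16 hr, then after the bla read, CellTiter-Glo was added for 30 min at room temperature; luminescence recorded.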
# [11] = qHTS assay to identify small molecule antagonists of the estrogen receptor beta (ER-beta) signaling pathway - cell viability counter screen (AID 1259382); further: series mostly up to about 92 µM; nearly all actives have a fitted effect of over 55% in size
# Method in brief: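 ER-beta-UAS-bla HEK293T cells (2,000/well, 2% charcoal-stripped FBS) were pre-incubated 6 hr at 37C, then given compound plus 1nM final 17-beta-estradiol for 16 hr. Viability was read in the same wells by CellTiter-Glo luminescence after 30 min at room temperature.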
# [12] = target: Estrogen receptor (Homo sapiens) (UniProt P03372); test: qHTS assay to identify small molecule agonists of the estrogen receptor alpha (ER-alpha) signaling pathway in the presence of an antagonist (AID 1259383; calls by dose curve; further: top concentration of the series differs between compounds; nearly all actives have a fitted effect of over 15% in size)
# Method in brief: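 VM7Luc4E2 cells (endogenous full-length ER-alpha, 4×ERE-luciferase) were precultured 5 days in phenol red-free medium with 10% charcoal-stripped FBS, given 10.0nM ICI-182,780 (final), then treated with compounds at 15 concentrations for 22hr at 37C; luminescence read with ONE-Glo.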
# [13] = qHTS assay to identify small molecule agonists or antagonists of the thyroid stimulating hormone receptor (TSHR) signaling pathway - wild type cell line counter screen (AID 1259384; calls by dose curve)
# Method in brief: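 Wild-type Hek293 cells, 800/well, 18 h at 37C, then compound with Ro20-1724 for 30 min RT. cAMP by HTRF (cAMP-d2/anti-cAMP cryptate), 1 h RT, fluorescence read. 15 concentrations, triplicates.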
# [14] = qHTS assay to identify small molecule HDAC inhibitors (AID 1259364); further: nearly all actives have a fitted effect of over 45% in size; further: potency means the concentration at half of the fitted maximal effect
# Method in brief: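 Wild-type HCT-116 cells were plated overnight, exposed to compounds for 2 h at 37 °C, then given HDAC-Glo class I/II luminogenic reagent for 30 min at room temperature before luminescence was read.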
# [15] = qHTS assay to identify small molecule agonists of the sonic hedgehog signaling (Shh) pathway - cell viability counter screen (AID 1259366); further: nearly all actives have a fitted effect of over 50% in size
# Method in brief: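 Cells are plated at 2,000 per well and left 4hr at 37C, 5% CO2 before compound addition. After 23hr of treatment, CellTiter-Fluor reagent is added for 1hr at 37C and fluorescence is measured.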
# [16] = target: Estrogen receptor beta (Homo sapiens) (UniProt Q92731); test: qHTS assay to identify small molecule agonists of the estrogen receptor beta (ER-beta) signaling pathway (AID 1259377; active means well fitted activation curve with a large enough effect in the signal ratio in the repeat runs, not every such curve was filed as active; the % refers to the signal ratio)
# Method in brief: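 Agonist mode cell assay in GripTite HEK293T cells expressing an ER-beta fusion that drives beta-lactamase from an Upstream Activator Sequence; 16 hr compound exposure at 37C, then 2 h LiveBLAzer B/G FRET substrate at room temperature, fluorescence read-out.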
# [17] = target: Estrogen receptor beta (Homo sapiens) (UniProt Q92731); test: qHTS assay to identify small molecule antagonists of the estrogen receptor beta (ER-beta) signaling pathway (AID 1259378; active means well fitted inhibition curve with a large enough effect in the signal ratio in the repeat runs, not every such curve was filed as active; the % refers to the signal ratio)
# Method in brief: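 ER-beta-UAS-bla HEK293T cells in 2% charcoal-stripped FBS medium treated with compound plus 1nM final 17-beta-estradiol for 16 hr at 37C. Beta-lactamase reporter read by FRET substrate fluorescence after 2 hours at room temperature.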
# [18] = qHTS assay to identify small molecule phospholipidosis (PLD) inducers (AID 1259344; active means well fitted curve in the direction sought with a large enough effect; an effect the other way counts as inactive or inconclusive; further: potency means the concentration at half of the fitted maximal effect)
# Method in brief: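 HepG2 cells, 900/well, treated with compound plus LipidTOX Red for 24 h at 37 C; amiodarone positive and DMSO negative controls. Fixed with paraformaldehyde/Hoechst, then high-content imaging scored LipidTOX pit count and integrated intensity per well and per cell.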
# Sequence of Estrogen receptor beta (Homo sapiens) (Q92731 whole entry, looked up, the tested form may be a part): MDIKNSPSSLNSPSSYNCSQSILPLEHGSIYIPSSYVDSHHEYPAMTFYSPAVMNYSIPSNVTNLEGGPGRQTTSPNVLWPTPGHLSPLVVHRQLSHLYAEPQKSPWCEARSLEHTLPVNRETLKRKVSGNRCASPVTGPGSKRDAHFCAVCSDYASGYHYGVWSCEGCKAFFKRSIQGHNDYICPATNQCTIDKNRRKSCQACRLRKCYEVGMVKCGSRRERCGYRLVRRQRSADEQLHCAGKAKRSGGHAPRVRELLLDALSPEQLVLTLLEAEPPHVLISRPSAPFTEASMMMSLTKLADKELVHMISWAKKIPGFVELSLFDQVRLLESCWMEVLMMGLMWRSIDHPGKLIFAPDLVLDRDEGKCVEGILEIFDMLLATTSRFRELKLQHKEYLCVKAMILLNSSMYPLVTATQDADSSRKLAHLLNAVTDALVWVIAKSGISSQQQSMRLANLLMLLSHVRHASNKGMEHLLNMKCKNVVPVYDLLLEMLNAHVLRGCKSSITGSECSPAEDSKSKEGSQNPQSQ
# Sequence of Estrogen receptor (Homo sapiens) (P03372 whole entry, looked up): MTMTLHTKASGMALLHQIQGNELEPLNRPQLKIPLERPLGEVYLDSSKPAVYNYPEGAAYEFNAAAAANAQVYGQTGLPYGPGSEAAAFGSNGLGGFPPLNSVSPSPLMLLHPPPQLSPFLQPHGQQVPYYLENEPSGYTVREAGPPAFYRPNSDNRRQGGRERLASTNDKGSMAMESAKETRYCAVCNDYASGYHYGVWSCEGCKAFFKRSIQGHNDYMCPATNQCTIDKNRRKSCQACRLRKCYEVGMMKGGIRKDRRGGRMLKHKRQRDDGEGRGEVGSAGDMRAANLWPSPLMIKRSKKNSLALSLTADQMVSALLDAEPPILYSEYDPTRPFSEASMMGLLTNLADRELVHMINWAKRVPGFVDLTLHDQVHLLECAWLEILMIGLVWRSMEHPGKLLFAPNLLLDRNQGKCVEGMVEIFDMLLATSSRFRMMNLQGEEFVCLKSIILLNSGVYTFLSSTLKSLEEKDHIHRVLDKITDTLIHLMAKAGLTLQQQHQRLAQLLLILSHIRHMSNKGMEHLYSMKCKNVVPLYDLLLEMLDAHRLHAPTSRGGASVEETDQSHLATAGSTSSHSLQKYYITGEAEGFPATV
SMILES,Potency [1],Potency [2],Potency [3],Potency [4],outcome [5],Potency [6],Potency [7],Potency [8],Potency [9],Potency [10],Potency [11],Potency [12],outcome [13],Potency [14],Potency [15],Potency [16],Potency [17],Potency [18]
Nc1ccc(-c2ccc(F)cc2)cc1,inactive,inactive,inactive,inactive,inactive,inactive,inactive,inactive,inactive,inactive,inactive,inactive,inactive,,,,,
CCC(=O)O[C@@H]1C[C@H]2CC[C@]1(C)C2(C)C,inactive,inactive,inactive,,inactive,inactive,inactive,inactive,inactive,inactive,inactive,,,inactive,inactive,inactive,inactive,
CCCCCO,inactive,inactive,inactive,inactive,inactive,,inactive,inactive,inactive,inactive,inactive,inactive,inactive,inactive,inactive,,inactive,
CC(C)CCCCCOC(=O)CS,inactive,inactive,inactive,inactive,inactive,,inactive,inactive,inactive,inactive,inactive,inactive,inactive,inactive,inactive,,,
Cc1c(Nc2ncccc2C(=O)O)cccc1C(F)(F)F,inactive,inactive,inactive,,inactive,inactive,inactive,inactive,inactive,8.41 µM (active),,,inactive,,inactive,,,inactive
COc1ccc(/C=C/c2cc(OC)cc(=O)o2)cc1,inactive,inactive,inactive,inactive,inactive,inactive,,inactive,inactive,inactive,inactive,inactive,,6.26 µM (active),,inactive,inactive,
Clc1ccccc1-c1nc(-c2ccncc2)no1,inactive,inactive,inactive,,inactive,inactive,,inactive,inactive,inactive,inactive,,inactive,2.66 µM (active),inactive,,,inactive
CC(C)CCCCCCCOC(=O)c1ccc(C(=O)OCCCCCCCC(C)C)c(C(=O)OCCCCCCCC(C)C)c1,inactive,inactive,inactive,,inactive,42.6 µM (active),inactive,4.78 µM (active),inactive,inactive,inactive,,inactive,inactive,inactive,inactive,inactive,
CCc1c(C)[nH]c2c1C(=O)C(CN1CCOCC1)CC2 (stereo not given),inactive,inactive,inactive,,inactive,,inactive,inactive,inactive,inactive,inactive,,inactive,inactive,inactive,,,inactive
C[C@]12CCC(=O)C=C1[C@@H]1C[C@@H]1[C@H]1[C@@H]3[C@@H]4C[C@@H]4[C@@]4(CCC(=O)O4)[C@@]3(C)CC[C@@H]12,inactive,inactive,inactive,,inactive,inactive,inactive,,,,inactive,,,inactive,inactive,,,11.2 µM (active)
CO[C@@H]1[C@@H](O[C@@H]2O[C@H](C)[C@@H](O[C@H]3C[C@@](C)(O)[C@@H](O)[C@H](C)O3)[C@H](N(C)C)[C@H]2O)[C@@H](CC=O)C[C@@H](C)[C@@H](O[C@@H]2CC[C@H](N(C)C)[C@@H](C)O2)/C=C/C=C/C[C@@H](C)OC(=O)C[C@H]1OC(C)=O,inactive,inactive,inactive,inactive,inactive,inactive,inactive,,inactive,,inactive,inactive,,inactive,inactive,inactive,inactive,
CCCCCCCCCCCCSC#N,inactive,inactive,inactive,inactive,inactive,inactive,inactive,inactive,,,inactive,inactive,inactive,inactive,inactive,,,
CS(C)=O,inactive,inactive,inactive,,inactive,inactive,inactive,68.6 µM (active),inactive,inactive,inactive,,inactive,inactive,inactive,,,
COC(=O)C(C)(C)C,inactive,inactive,inactive,,inactive,inactive,inactive,inactive,,,inactive,,inactive,inactive,inactive,,,
COc1ccc(/C=C/S(=O)(=O)NC(=O)c2ccc(C)cc2Cl)cc1,inactive,inactive,inactive,,inactive,,inactive,inactive,inactive,,,,inactive,inactive,inactive,inactive,,
